Source: PubChem BioAssay AID651704 (Broad Institute, 2012)
Values joined by “and” are separate entries in the source; they are usually repeats but may differ in a detail not shown here. Identical values can stand only once. About 1,600 (0.46%) of roughly 350,000 compounds were called active.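 Rule for the calls: active = every replicate reaching a set inhibition limit, whatever the replicate mean (cut at about 25% in these data); inconclusive = mean inhibition reaches that limit but some replicates miss it; inactive = the rest.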 Shown is part of a subset that was picked to be rich in actives. A structure can be active in one record and inactive in another.

These molecules were tested against Protein AF-9 (Homo sapiens) (UniProt P42568) (assay: inhibitors of AF4 peptide binding to AF9, primary screen, biochemical, AlphaScreen, biotin-AF4 peptide, FLAG-AF9, single point (AID 651704;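 note: 0% = plate neutral control median and 100% = total signal loss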)). Conditions: at 10 µM, stronger effect = higher value.
Sequence of Protein AF-9 (Homo sapiens) (P42568 whole entry, looked up): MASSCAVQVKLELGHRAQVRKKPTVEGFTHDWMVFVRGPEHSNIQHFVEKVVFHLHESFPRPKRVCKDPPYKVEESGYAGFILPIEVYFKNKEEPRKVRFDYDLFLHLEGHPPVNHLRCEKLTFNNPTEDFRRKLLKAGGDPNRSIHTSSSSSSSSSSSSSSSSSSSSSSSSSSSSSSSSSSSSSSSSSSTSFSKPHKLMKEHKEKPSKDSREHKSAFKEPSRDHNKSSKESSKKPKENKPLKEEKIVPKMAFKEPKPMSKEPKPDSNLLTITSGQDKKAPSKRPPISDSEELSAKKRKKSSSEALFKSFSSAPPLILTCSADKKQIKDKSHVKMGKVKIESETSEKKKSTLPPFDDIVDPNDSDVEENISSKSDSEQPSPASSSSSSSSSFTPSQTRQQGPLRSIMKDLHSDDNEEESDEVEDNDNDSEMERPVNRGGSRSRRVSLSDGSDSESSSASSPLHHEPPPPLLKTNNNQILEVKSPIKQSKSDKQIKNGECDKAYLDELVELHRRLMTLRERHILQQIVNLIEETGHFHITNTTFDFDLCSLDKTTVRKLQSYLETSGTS

SMILES | inhibition
Cc1ccc(S(=O)(=O)N2CCCCC2)cc1NC(=O)c1cccnc1 | 2.47% (inactive)
O=C(Cc1c[nH]c2ccccc12)N/N=C/c1cccc(F)c1 | 2.76% (inactive)
C[C@H](CO)N1C[C@H](C)[C@H](CN(C)Cc2ccc(C(F)(F)F)cc2)Oc2ccc(N(C)C)cc2CC1=O | 15.8% (inactive)
COc1ccc2c3c([nH]c2c1)[C@H](CO)N(Cc1cccc(F)c1)CC31CCN(CC2CC2)CC1 | 35.1% (active)
O=C(C1CCCCC1)N1CC(=O)N2[C@H](CO)[C@@H](c3ccc(C#Cc4cccc(F)c4)cc3)[C@@H]2C1 | -3.43% (inactive)
C[C@H](CO)N1C[C@H](C)[C@H](CN(C)Cc2ccccc2)OCCCC[C@H](C)Oc2ccc(NC(=O)Cc3ccccc3)cc2C1=O | 3.76% (inactive)
COCC#Cc1ccc([C@@H]2[C@@H](CO)N3C(=O)CN(C(=O)C4CCOCC4)C[C@@H]23)cc1 | -0.906% (inactive)
CN(C)CC(=O)N1[C@H](C#N)[C@H](c2ccccc2-c2cccc(C(=O)N(C)C)c2)[C@@H]1CO | -2.16% (inactive)
C[C@@H]1CN([C@@H](C)CO)C(=O)c2c(c3ccccc3n2C)-c2ccccc2CO[C@@H]1CN(C)Cc1ccc2c(c1)OCCN2C | 30.8% (active)
Cc1ccc(S(=O)(=O)Nc2ccc3c(c2)C(=O)N([C@@H](C)CO)C[C@@H](C)[C@@H](CN(C)S(=O)(=O)c2ccc(C)cc2)O3)cc1 | -1.03% (inactive)
COc1ccccc1-c1ccc([C@H]2[C@@H](CO)N(CC3CC3)C23CN(S(C)(=O)=O)C3)cc1 | 0.485% (inactive)
O=C(O)c1ccc(N/N=C/c2cn(-c3ccccc3)nc2-c2cccs2)cc1 | 3.91% (inactive)
COc1ccc(CNC(=O)C[C@@H]2CC[C@H](NC(=O)c3cccc(F)c3)[C@H](CO)O2)cc1 | 0.518% (inactive)
O=C(N/N=C/c1sc(N2CCCCC2)nc1-c1cccs1)c1cccnc1 | 26.1% (active)
COc1cc2c(cc1NC(=O)COC(=O)/C=C/c1ccccc1)oc1ccccc12 | 30.3% (active)
N#C[C@@H]1[C@H](c2ccccc2C2=CCCCC2)[C@@H](CO)N1S(=O)(=O)c1cccc(F)c1 | -2.55% (inactive)
COc1ccc(N2CCC(CNC(=S)Nc3c(C)cccc3C)C2)cc1 (centres undefined) | 18.6% (inactive)
Cc1noc(C)c1NC(=O)N(C)C[C@@H]1OCCCC[C@H](C)Oc2ccc(NC(=O)NC3CCCCC3)cc2C(=O)N([C@H](C)CO)C[C@H]1C | -0.856% (inactive)
O=C(C[C@H]1CC[C@H]2[C@@H](COC[C@H](O)CN2C(=O)c2ccncc2)O1)NCc1cc(F)cc(F)c1 | -16% (inactive)
CO[C@@H]1CN(C)C(=O)c2ccc(NS(C)(=O)=O)cc2OC[C@H](C)NC[C@H]1C | -2.11% (inactive)
C[C@@H]1CN([C@H](C)CO)C(=O)c2cc(-c3ccc(F)cc3)cnc2O[C@@H]1CN(C)Cc1ccc(C(=O)O)cc1 | -1.88% (inactive)
Cc1cc(Nc2ccc(C(=O)N3CCCCC3)cc2)c2cccc(C)c2n1 | -1.38% (inactive)
COc1ccc(C#Cc2ccc([C@@H]3[C@@H](CO)N4C(=O)CN(C(=O)c5ccc(F)cc5)C[C@@H]34)cc2)cc1 | -3.35% (inactive)
COc1ccc([N+](=O)[O-])cc1N(CC(=O)Nc1ccccc1C(=O)N1CCOCC1)S(C)(=O)=O | 1.49% (inactive)
CC(C)C[C@@H](COCc1ccc(Cl)cc1)N1CCN(C(=O)c2ccc(Cl)cc2Cl)CCC1=O | 1.49% (inactive)

SMILES | inhibition
O=C(O)C[C@@H]1CC[C@H](NC(=O)CCN2CCCCC2)[C@H](CO)O1 | -0.492% (inactive)
Cc1cccc(-c2ccc([C@@H]3[C@H]4CN(C(=O)c5ccccc5)CC(=O)N4[C@H]3CO)cc2)c1 | 2.35% (inactive)
Cc1ccccc1S(=O)(=O)N1CC[C@H]2[C@H](CO)Nc3ccc(-c4cccc(F)c4)cc3[C@H]21 | -2.53% (inactive)
CN(C)C(=O)c1cccc(-c2ccc([C@H]3[C@H](CO)N4C(=O)CN(C(=O)C5CCCCC5)C[C@@H]34)cc2)c1 | -3% (inactive)
COc1ccc(-c2ccc3[nH]c4c(c3c2)CCN2C[C@H]3[C@H](C)ON(C)[C@H]3C[C@@H]42)cc1 | 27.4% (active)
COc1cc(/C=C/C(=O)OCC(=O)c2ccccc2)cc(OC)c1OC | 4.16% (inactive)
Cc1cc(N=Nc2ccc3ccccc3c2)ccc1O | 35.1% (active)
O=C(CN(c1ccccc1)S(=O)(=O)c1ccc(Cl)cc1)Nc1ccccc1C(=O)N1CCCC1 | 0.298% (inactive)
Cc1noc(C)c1NC(=O)N(C)C[C@@H]1OCCCC[C@@H](C)Oc2ccc(NC(=O)C3CCCCC3)cc2C(=O)N([C@@H](C)CO)C[C@H]1C | -0.114% (inactive)
O=C1Nc2cc(C(=O)N3CCC(N4CCCCC4)CC3)ccc2S/C1=C\c1ccccc1 | 32.5% (active)
Cn1cnc(S(=O)(=O)N2C[C@H](O)COC[C@@H]3O[C@H](CC(=O)NC4CCCC4)CC[C@H]32)c1 | -0.241% (inactive)
Cc1ccc2c(c1)C1CN(C)CCC1N2S(=O)(=O)c1cccc(F)c1 (centres undefined) | 4.04% (inactive)
CCCC#Cc1ccc([C@H]2[C@H]3CN(C(=O)Nc4ccc(F)cc4)CC(=O)N3[C@H]2CO)cc1 | 0.647% (inactive)
Cc1ccc2c(c1)C1CN(C)CCC1N2C(=S)Nc1ccc(OC(F)F)cc1 (centres undefined) | 5.25% (inactive)
O=C(c1ccccn1)N1CC2(C1)[C@@H](c1ccccc1)[C@@H](CO)N2C(=O)C1CCC1 | 0.755% (inactive)
COc1ccc(/C=C/C(=O)OCC(=O)NCc2cccs2)cc1OC | 2.43% (inactive)
O=S(=O)(c1ccccc1)N1[C@H](CO)[C@@H]2c3ccccc3NC[C@@H]21 | -1.25% (inactive)
COc1ccccc1N(CC(=O)Nc1ccccc1C(=O)N1CCCC1)S(C)(=O)=O | 50.9% (active)
COc1ccc2c3c([nH]c2c1)[C@H](CO)N(C(=O)c1ccncc1)CC31CCN(C(=O)c2ccncc2)CC1 | 3.61% (inactive)
CCCNC(=O)C[C@H]1C[C@H]2c3cc(NC(=O)NC4CCCCC4)ccc3O[C@H]2[C@H](CO)O1 | 5.96% (inactive)
Nc1ccc(C(=O)Nc2ccccc2N)cc1 | -0.363% (inactive)
O=C(c1cccc(F)c1)N1CC[C@@H]2[C@H](CO)Nc3ccc(C#Cc4ccccc4)cc3[C@@H]21 | -0.355% (inactive)
O=C(Nc1nnc(SCc2c(Cl)cccc2Cl)s1)c1cccc([N+](=O)[O-])c1 | 1.85% (inactive)
COc1ccc2[nH]c3c(C)c4cc[n+](C)cc4c(C)c3c2c1 | 57.7% (active)
Nc1ccccc1C(=O)NC1CCCCNC1=O (centres undefined) | -2.44% (inactive)

SMILES | inhibition
Cc1cc(Nc2ccc(N3CCOCC3)cc2)c2cccc(C)c2n1 | 7.78% (inactive)
Cc1ccc(S(=O)(=O)Nc2ccc3c(c2)C(=O)N([C@H](C)CO)C[C@@H](C)[C@@H](CN(C)C(=O)CCC(F)(F)F)OCCCC[C@@H](C)O3)cc1 | -0.265% (inactive)
CC(=O)c1c(N2CCOCC2)nc(=S)n(-c2cc(C)ccc2C)c1C | 11.8% (inactive)
C[C@H]1CN([C@@H](C)CO)C(=O)c2c(c3ccccc3n2C)-c2ccccc2CO[C@@H]1CN(C)Cc1ccc2c(c1)OCCN2C | 34.3% (active)
CN(C)c1ccc(C2N(C)C(=O)c3ccccc3N2C)cc1 (centres undefined) | 2.23% (inactive)
C[C@H]1CN([C@@H](C)CO)C(=O)Cc2cc(N(C)C)ccc2O[C@@H]1CN(C)Cc1ccc(-c2ccccc2)cc1 | 51.6% (active)
CO[C@@H]1CN(C)C(=O)c2ccc(NC(=O)C3CC3)cc2OC[C@H](C)N(C(=O)c2ccccc2)C[C@@H]1C | -0.663% (inactive)
C[C@@H]1CN([C@@H](C)CO)C(=O)CCCn2cc(nn2)CO[C@H]1CN(C)Cc1ccc(C(=O)O)cc1 | -0.624% (inactive)
COc1ccc(C#Cc2ccc([C@H]3[C@H]4CN(C(=O)c5ccncc5)CC(=O)N4[C@H]3CO)cc2)cc1 | -4.11% (inactive)
Cc1ccc2c(c1)C1CN(C)CCC1N2S(=O)(=O)c1ccc(Oc2ccc([N+](=O)[O-])cc2)cc1 (centres undefined) | 20.9% (inactive) and 27.4% (active)
Cc1ccccc1C(=O)Nc1ccc(N2CCCCCC2)cc1 | 27.9% (active)
C#CCOCCOCCOCCNc1nc(N2CCN(C(=O)[C@H](CO)n3cc([C@@H](N)C(C)C)nn3)CC2)nc(N2CCN(C(=O)[C@H](CCC(=O)O)n3cc([C@@H](N)[C@H](C)CC)nn3)CC2)n1 | 0.229% (inactive)
Cn1cnc(CCNC(=O)C[C@H]2CC[C@H]3[C@@H](COC[C@@H](O)CN3C(=O)Nc3ccc(C(F)(F)F)cc3)O2)c1 | 4.5% (inactive)
CN(C)C(=O)C[C@@H]1CC[C@@H](NC(=O)NC2CCCC2)[C@@H](CO)O1 | -1.49% (inactive)
C[C@@H]1CN([C@@H](C)CO)C(=O)c2cc(N(C)C)ccc2O[C@@H](C)CCCCO[C@H]1CN(C)Cc1ccncc1 | -1.22% (inactive)
CCC(=O)Nc1ccc2c(c1)C(=O)N(C)[C@@H]1CC[C@@H](CC(=O)NCCN3CCCCC3)O[C@@H]1CO2 | 0.544% (inactive)
COc1ccc2c3c(n(C)c2c1)[C@H](CO)N(C(=O)Nc1c(C)noc1C)CC31CN(CC2CC2)C1 | 1.61% (inactive)
C[C@@H]1CCCCO[C@H](CN(C)Cc2ccc(C(F)(F)F)cc2)[C@H](C)CN([C@@H](C)CO)C(=O)c2cc(N(C)C)ccc2O1 | 29.4% (active)
O=C(CC1CC1)Nc1ccc2c(c1)[C@@H]1C[C@@H](CC(=O)NC3CCCCC3)O[C@H](CO)[C@@H]1O2 | 0.025% (inactive)
CC(C)C[C@@H](CO)N1CCN(Cc2ccc(O)cc2)CCC1=O | -1.96% (inactive)
CCN(CC)c1ccc(/C=N/Nc2nc(C)cc(C)n2)c(O)c1 | 79.7% (active)
O=C(Nc1nnc(SCc2ccccc2Cl)s1)c1cccc([N+](=O)[O-])c1 | 48% (active)
CO[C@@H]1CN(C)C(=O)c2cc(NC(C)=O)ccc2OC[C@H](C)N(Cc2ccccn2)C[C@H]1C | -0.12% (inactive)
O=C1CC[C@@H]2CC3(C[C@@H]4CCN1[C@H]24)Nc1cc([N+](=O)[O-])ccc1NC3=NC1CCCCC1 (some centres undefined) | 5.39% (inactive)
